Compound activity (PubChem)
HIV RNase H inh-1 = HIV-1 RT RNase H inhibitors, primary screen, biochemical, fluorescence; inhibition, % at 10 µM; RT-RNase H RNA/DNA duplex cleavage; 1.9% of 65,000 active; Gag-Pol polyprotein (Human immunodeficiency virus type 1 group M subtype B (isolate …; AID 565, 2006; in the data active means inhibition above about 50%
RmlC RmlD mix = RmlC and RmlD coupled enzyme inhibitors, primary screen, biochemical, 384-well, compound mixtures, retest; RmlC/RmlD coupled enzyme inhibition, 384-well mixture HTS; inhibition, % at 5.5 µM; 0.39% of 110,000 active; in the data active means inhibition above about 30%, passing the limit was not always enough; inconclusive means no clear call, values can overlap the other calls
HIV RNase H inh-2 = HIV-1 RT RNase H inhibitors, retest, confirmation, biochemical; shares compounds with HIV RNase H inh-1; Recombinant RT RNase H, fluorescent RNA/DNA duplex cleavage; inhibition, % at 10 µM; 39% of 1,000 active; AID 651, 2007; in the data active means inhibition above about 48%; inconclusive means no clear call, values can overlap the other calls
* marks the source's active call; other numbers are inactive results; u = inconclusive; x = no result given. The sample as a whole holds a higher share of hits than the screen did.

SMILES	HIV RNase H inh-1	RmlC RmlD mix	HIV RNase H inh-2
O=C(Nc1ccncc1)c1c(O)c2ccccc2n(Cc2ccccc2)c1=O	4	x	x
COCCCn1c2nc3ccccc3nc2c2c(=O)n(Cc3ccccc3Cl)cnc21	16	75*	x
COc1ccc(C2=NCC(CSc3nnc(-c4ccc5c(c4)OCO5)o3)S2)cc1 (stereo unspecified)	-23	-10	x
CC(C)Cn1c2c(c(O)c(C(=O)Nc3ncccc3O)c1=O)CCCC2	8	6	x
CCOc1ccc(-c2nc(C#N)c(NCC3CCCO3)o2)cc1 (stereo unspecified)	x	5	x
CN(C(=O)CSc1nnc2ccccn12)C1CCS(=O)(=O)C1 (stereo unspecified)	x	5	x
Cc1cc(C(=O)CN2C(=O)NC(c3ccccc3)(c3ccccc3)C2=O)c(C)n1Cc1ccccc1	x	2	x
COc1ccc(-n2ncc3c(N4CCN(c5cc(C)ccc5C)CC4)ncnc32)cc1	54*	-265	8
O=c1c2ccccc2nc(N2CCCC2)n1-c1ccccc1	x	13	x
Cc1ccc(C)c(NC(=O)CC(NCCCN2CCOCC2)C(=O)O)c1 (stereo unspecified)	-6	x	x
Nc1sc2c(c1C(=O)NC1CCS(=O)(=O)C1)CCCC2 (stereo unspecified)	66*	-6	26
CCOc1cc(C)c(C(C)C)cc1S(=O)(=O)NCc1ccccn1	-1	-13	x
CS(=O)(=O)N(CC(=O)NCc1ccncc1)Cc1ccc(Cl)cc1	-5	11	x
Cn1c(=O)n(C)c2cc(/C=N/n3cnnc3)ccc21	59*	14	0
CCOC(=O)c1sc(NC(=O)CSc2nnc(Cc3ccccc3)o2)c(C#N)c1C	90*	x	54*
CCn1c(Oc2ccc(Oc3ncc(Cl)cc3Cl)cc2)nc2c1c(=O)n(C)c(=O)n2C	-3	x	x
O=C(O)C1Nc2ccc(C(F)(F)F)cc2C2OCCC12 (stereo unspecified)	x	2	x
CC(C)OC(=O)CSc1nnc(-c2ccc(C(C)(C)C)cc2)n1N	82*	x	63*
CCc1nc2ccc(F)cc2c(C(=O)NC2CCCCC2C)c1C (stereo unspecified)	x	-5	x
CSc1ccc(S(=O)(=O)Nc2ccc3c(c2)OCCO3)cc1	-5	4	x
CCc1ccc(N/C(SC)=C(/C#N)C(N)=O)cc1	-18	-3	x
CCn1nnc(-c2ccccc2NS(=O)(=O)c2ccc(S(=O)(=O)N(C)C3CCCCC3)cc2)n1	x	9	x
CCOC(=O)C1=C(C)N=c2s/c(=C3\C(=O)Nc4ccccc43)c(=O)n2C1c1ccc2c(c1)OCO2 (stereo unspecified)	86*	6	67*
CCOC(=O)c1cccc(NC(=O)c2c(NCc3ccccc3)[nH]c(=O)[nH]c2=O)c1	x	5	x
COc1ccccc1OCCn1c(C(C)O)nc2ccccc21 (stereo unspecified)	65*	-16	42
SMILES	HIV RNase H inh-1	RmlC RmlD mix	HIV RNase H inh-2
COc1ccc(NC(=O)c2cc(C)on2)cc1OC	1	-9	x
COc1ccc(N(CC(=O)N/N=C/c2ccco2)S(=O)(=O)c2ccccc2)cc1	x	7	x
COC(=O)c1c(S(=O)(=O)NCc2ccccc2)sc(C(=O)O)c1C	x	-15	x
COc1cccc(-c2nc(-c3ccc(NC(=O)c4cccnc4)cc3)no2)c1	-1	7	x
COc1ccccc1NC(=O)c1cc2ccccc2o/c1=N\O	89*	19	-4
Cc1ccccc1NC(=O)CSc1nc2c(c(-c3ccco3)c1C#N)CCCC2	59*	-26	73*
CN1CCc2c(sc3c2C(=O)NC(c2cn(Cc4ccccc4)c4ccccc24)N3)C1 (stereo unspecified)	9	-3	x
O=C(NCc1ccccc1)c1cnc2n(c1=O)CCS2	0	4	x
Nc1c(C(=O)NCc2ccco2)sc2nc(N3CCOCC3)c3c(c12)CCCC3	54*	-48	3
COc1cccc(-c2nc(CS(=O)CC(=O)NCc3ccccc3)c(C)o2)c1 (stereo unspecified)	-6	-6	x
CCOc1ccc(C2SCC(=O)Nc3c2c(=O)[nH]n3C2CCCCCC2)cc1 (stereo unspecified)	58*	79	4
Cc1ccc(-n2nnnc2SCCNS(=O)(=O)c2ccccc2)cc1C	-70	-3	x
Cc1cccn2c(=O)c(C=Nc3ccc(Cl)cc3)c(NCCO)nc12	-17	1	x
CC1(C)CCN(Cc2ccccc2)C1CC#N (stereo unspecified)	-10	3	x
O=S(=O)(CCc1nc2ccccc2o1)c1ccc2ccccc2c1	x	-44	x
CCOC(=O)c1c(-c2ccco2)csc1NC(=O)CSc1nnc(N)s1	x	-10	x
Cc1nc(-c2ccccc2)sc1-c1nc(-c2cccs2)ncc1S(=O)(=O)c1ccccc1	x	-31	x
CC(C)(O)C#Cc1ccc(C(=O)NCc2cccs2)s1	65*	8	38
CC(=O)N(C)c1nnc(-c2ccccn2)s1	x	5	x
Cc1cccc(-c2nsc(SCC(=O)Nc3nccs3)n2)c1	82*	0	74*
CC(C)c1cc(NCCN2CCOCC2)n2c(nc3ccccc32)c1C#N	-4	x	x
O=c1c2[nH]c3ccccc3c2ncn1CCN1CCCCC1	78*	-4	37
O=C1C2ON(c3ccc(Br)cc3)C(c3cccnc3)C2C(=O)N1C1CCCCC1 (stereo unspecified)	64*	x	33
c1ccc(-c2nn3c(-c4ccncc4)nnc3s2)nc1	64*	x	47
O=C(NC(=O)c1ccc(Cl)cc1)Nc1cc(N2CCCCC2)ncn1	75*	x	99*
SMILES	HIV RNase H inh-1	RmlC RmlD mix	HIV RNase H inh-2
O=C(c1coc(=O)c(Br)c1)N1CCCc2ccccc21	2	30	x
CC(Cc1ccc(O)c(O)c1)C(C)Cc1ccc(O)c(O)c1 (stereo unspecified)	99*	-15	59*
c1csc(-c2nc3nc4ccccc4nc3n2Cc2ccc3c(c2)OCO3)c1	-24	-20	x
C=CCN1C(=O)C(Cc2ccc(OC)cc2)S/C1=N/N=C/c1ccco1 (stereo unspecified)	x	110	x
O=C(CCCOc1ccc(Cl)cc1Cl)NCC1CCCO1 (stereo unspecified)	x	-6	x
O=C1C2C3C=CC(C3)C2C(=O)N1CNc1ccccn1 (stereo unspecified)	x	9	x
C/C(Cl)=C/CSc1nc2c(c(=O)[nH]c(=O)n2C)n1C(C)C	-21	-7	x
CC(C)OC(=O)c1cc2ccccc2[nH]1	x	-10	x
CCOC(=O)Cc1cc(OC)c(OC)cc1Cc1cc(OC)c(OC)cc1CC(=O)OCC	x	-4	x
COc1ccc(CCNC(=O)c2c(O)c3cccc4c3n(c2=O)CC4)cc1	83*	-26	67*
CC(NC(=S)Nc1ccc(F)cc1)C(c1cccs1)N1CCOCC1 (stereo unspecified)	x	9	x
CC(C)C(c1nnnn1C1CCCCC1)N1CCc2ccccc21 (stereo unspecified)	x	9	x
COc1ccc(-c2c(C#N)c(SCC(=O)Nc3ccccc3)nc3c2CCCC3)cc1	x	-11	x
O=C(O)C1CSCN1S(=O)(=O)c1cccc2nsnc12 (stereo unspecified)	62*	4	-3
O=S(=O)(c1ccc2c(c1)OCCO2)N1CCC(n2nnc3cc(F)ccc32)CC1	-2	-9	x
